Source: PubChem BioAssay
Hits are enriched below; roughly 3% of the tested compounds scored in any of these assays.
ROMK primary: human ROMK K+ channel modulation, primary screen; hit rate 2% among 130,000; Tet-inducible ROMK, thallium flux fluorescence; actives lie on both sides; B-score at 10 µM;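 active means signal ratio slope over the read window, or its plate-corrected B-score, at least 3 SD from the plate mean, either direction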;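 further: B-score of the F/F0 ratio slope over 7 to 12 s after thallium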
Target sequence (P48048 whole entry, looked up): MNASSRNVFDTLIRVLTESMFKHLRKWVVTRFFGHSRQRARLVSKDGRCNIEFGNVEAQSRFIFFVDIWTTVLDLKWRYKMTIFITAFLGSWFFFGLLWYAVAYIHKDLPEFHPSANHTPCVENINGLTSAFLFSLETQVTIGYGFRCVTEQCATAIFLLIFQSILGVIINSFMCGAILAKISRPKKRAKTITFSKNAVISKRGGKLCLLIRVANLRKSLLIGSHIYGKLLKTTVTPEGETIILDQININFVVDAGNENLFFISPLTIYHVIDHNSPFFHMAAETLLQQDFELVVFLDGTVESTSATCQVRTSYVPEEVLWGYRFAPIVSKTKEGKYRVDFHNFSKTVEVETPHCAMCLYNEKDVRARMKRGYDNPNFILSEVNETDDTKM
Insulin prom inh: TRM-6 insulin promoter activity inhibition; inhibition, % at 2 µM; TRM-6 cells (human fetal islet line), insulin promoter-eGFP reporter, imaging; reporter expression induced with tamoxifen; hit rate 0.9% among 130,000;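 active means inhibition above the mean plus 3 SD, with well images judged a real hit on visual review, cut at about 60% in these data, passing the limit was not always enough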
Measles CPE: protection of cells from measles virus. Measles virus-infected cells, CPE protection, absorbance. protection (pct of control), % at 4 µM. hit rate 1.5% among 140,000; in the data active means protection mostly above about 24%, no sharp cut-off; inactive means mostly below about 26%
SDO1 yeast rescue: restores growth of sdo1-depleted yeast | S. cerevisiae sdo1-depleted JHY4D growth rescue, OD600 30 h; hits give high values; pdr5 snq2 efflux-pump mutant strain | z-score at 10 µM | hit rate 0.21% among 140,000;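 active means z-score above 3 at both the 24 hr and the 30 hr optical density reads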
sdo1 rescue conf: confirmation of growth rescue in SDO1-depleted yeast, bone marrow failure. shares compounds with SDO1 yeast rescue. S. cerevisiae JHY4D (SDO1-depleted) growth rescue, OD600, 30 h; hits give high values; efflux-deficient strain, SNQ2 and PDR5 mutated. OD recovery (concentration not given with the values). hit rate 44% among 440;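 active means yeast growth recovered at 30 hours, either rising with dose fitted slope above 0.001 or with average optical density gain above 0.07, some results past the limit were not filed as active; inactive means growth falling with dose or no effect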
Of the large screens only hits and unclear results are named; the others gave an inactive call (follow-up assays come after a bar, where shown).

CS(=O)(=O)c1ccc(S(=O)CC(=O)Oc2ccc(Cl)cc2)c([N+](=O)[O-])c1 (configuration not stated)	none (no result: ROMK primary, Measles CPE, SDO1 yeast rescue)
O=C(NCc1ccncc1)C(=O)N/N=C/c1ccccn1	none (no result: Insulin prom inh, Measles CPE, SDO1 yeast rescue)
CC(=O)N/C(=N\OCc1ccccc1Cl)c1nonc1NC(C)=O	none
CCOc1ccc(-n2c(=O)c3sccc3n(CC(=O)Nc3cccc(OC)c3)c2=O)cc1	none (no result: Insulin prom inh, Measles CPE, SDO1 yeast rescue)
CC(C)NC(=O)CCn1nc(-c2ccc(Cl)cc2)c2ccccc2c1=O	none (no result: Insulin prom inh, Measles CPE, SDO1 yeast rescue)
CCOc1ccc(N2CCc3c(C)nc(SC)nc32)cc1	none (no result: Insulin prom inh, Measles CPE, SDO1 yeast rescue)
CC1CC1C(=O)Nc1nc(-c2ccc(Cl)s2)cs1 (configuration not stated)	none (no result: Measles CPE, SDO1 yeast rescue)
Cc1ccc(C2/C(=C(\O)c3ccc4c(c3)OCCO4)C(=O)C(=O)N2CCCN(C)C)o1 (configuration not stated)	SDO1 yeast rescue 6.86 (no result: Insulin prom inh) | sdo1 rescue conf 0.0972
COc1cc(OC)cc(-c2nnc(SCC(=O)N3CCOCC3)o2)c1	SDO1 yeast rescue 3.7 | sdo1 rescue conf 0.072
CCOc1ccc(C2c3c(oc4ccccc4c3=O)C(=O)N2CCCN2CCOCC2)cc1OCC (configuration not stated)	none (no result: ROMK primary, Insulin prom inh) | sdo1 rescue conf inactive
CCC(C)[C@@H](NC(=O)OC(C)(C)C)c1nnc(S(=O)(=O)Cc2cccc(C)c2)o1 (some centres not stated)	SDO1 yeast rescue 5.64 | sdo1 rescue conf 0.105
O=C(CSc1nnc(-c2ccccc2)n1Cc1ccccc1)NNC(=O)c1ccccc1O	none
Cc1ccc(-c2csc(NC(=O)c3cccc(S(=O)(=O)N4CCN(C)CC4)c3)n2)cc1	none (no result: ROMK primary, Insulin prom inh)
COC(=O)c1ccc2c(c1)C(=O)/C(=C/c1ccc(O)cc1)O2	SDO1 yeast rescue 3.5 | sdo1 rescue conf inactive
COc1ccc(CCN2C(=O)c3cccc4c(C(=O)N5CCCCC5)ccc(c34)C2=O)cc1OC	none (no result: ROMK primary, Insulin prom inh) | sdo1 rescue conf inactive
COc1cccc(CC2CC(=O)N(CCc3ccc4c(c3)OCO4)C2=O)c1 (configuration not stated)	SDO1 yeast rescue 5.27 | sdo1 rescue conf 0.0879
O=C(CSc1nnc(CNc2cccc(Cl)c2)o1)OC1CCCCC1	SDO1 yeast rescue 11.6 (no result: ROMK primary) | sdo1 rescue conf 0.09
CN(CCNC(=O)c1ccc(/C=N/O)nc1)Cc1ccccc1	none (no result: Insulin prom inh)
CC1=C(C(=O)NCc2ccc3c(c2)OCO3)C2(CCC(C)CC2)OC1=O (configuration not stated)	none (no result: ROMK primary, Insulin prom inh) | sdo1 rescue conf inactive
COc1cccc(NC(=O)Nc2ccc3c(c2)nnn3C)c1	none | sdo1 rescue conf 0.079
COc1cc(/C=N/NC(=O)CCC(=O)NCc2ccccc2)cc(OC)c1OC	SDO1 yeast rescue 4.5 | sdo1 rescue conf 0.095
N#C/C(=C(/O)CN1CCN(c2ccccc2F)CC1)c1nc(-c2ccc(Cl)cc2)cs1	none (no result: ROMK primary)
CSCC[C@H](NC(=O)OC(C)(C)C)c1nnc(SCC(N)=O)o1	SDO1 yeast rescue 9.56 | sdo1 rescue conf 0.0458
CCC1SC(CC)C(=O)N(CC(=O)Nc2ccc3c(c2)OCO3)C1=O (configuration not stated)	none (no result: ROMK primary, Insulin prom inh)
CC(=O)c1ccc(NC2OC(CO)C(O)C(O)C2O)cc1 (configuration not stated)	none
CCCSc1nc(N2CCCC2)c2c(c1C#N)CC(C)(C)OC2	none
Cc1ccccc1N1CCN(Cc2c[nH]c3ccccc23)CC1	SDO1 yeast rescue 7.5 | sdo1 rescue conf inactive
COC(=O)/C=C/C(=O)Nc1cccc(C(F)(F)F)c1	none (no result: ROMK primary)
COc1ccc(C2C(C(=O)N3CCOCC3)=C(C)NC3=C2C(=O)CC(C)(C)C3)c(OC)c1 (configuration not stated)	SDO1 yeast rescue 8.21 | sdo1 rescue conf inactive
CSc1nc(N)nc(SCC(=O)c2ccc(C)cc2)c1C#N	none (no result: ROMK primary, Insulin prom inh) | sdo1 rescue conf 0.076
Cc1ccc(S(=O)(=O)N2CCCCC2)cc1NC(=O)COC(=O)Cc1c(F)cccc1Cl	SDO1 yeast rescue 17 | sdo1 rescue conf 0.09
CC1CCN(c2ccc(C(=O)NCc3ccco3)cc2[N+](=O)[O-])CC1	SDO1 yeast rescue 10.6 | sdo1 rescue conf 0.0952
CCN1CCN(CC(O)COCCOc2ccc(Br)cc2)CC1 (configuration not stated)	SDO1 yeast rescue 6.9 | sdo1 rescue conf inactive
O=C(Nc1cccc2c1CCCC2)c1ccncc1	none
CN(C)/C=N/N(C)c1ncccc1[N+](=O)[O-]	none (no result: Insulin prom inh, Measles CPE, SDO1 yeast rescue)
CCCCc1n[nH]c(=S)n1Cc1ccc(Cl)cc1	none (no result: Measles CPE, SDO1 yeast rescue)
Cc1ccc(NC(=O)CN(C)C(=O)c2n[nH]c(=O)c3ccccc23)cc1	none (no result: Insulin prom inh, Measles CPE, SDO1 yeast rescue)
CC1CCc2c(sc(NC(=O)CSc3nnc(-c4ccccc4)o3)c2C#N)C1 (configuration not stated)	none | sdo1 rescue conf 0.091
O=C(NCCc1ccccc1)c1ccnc(/C=N/O)c1	SDO1 yeast rescue 8 (no result: ROMK primary) | sdo1 rescue conf inactive
Cc1ccc(S(=O)(=O)/N=C2/C=C(Sc3ncn[nH]3)C(=O)c3ccccc32)cc1	none (no result: ROMK primary)
Cc1ccc(S(=O)(=O)NCc2c(Cl)cccc2Oc2ccccc2)cc1	none (no result: Insulin prom inh, Measles CPE, SDO1 yeast rescue)
COc1ccc(N2CCN(C(=O)Cn3cnc4c3c(=O)n(C)c(=O)n4C)CC2)cc1	none (no result: Measles CPE, SDO1 yeast rescue)
Cc1cc(NC(=O)c2cccs2)n(-c2ccccc2)n1	SDO1 yeast rescue 3.5 | sdo1 rescue conf 0.083
COC(=O)C(C)Nc1cccc(Br)c1 (configuration not stated)	none (no result: Insulin prom inh, Measles CPE, SDO1 yeast rescue)
COc1ccc(C(=O)Nc2nc(-c3cccs3)cs2)cc1	none (no result: ROMK primary)
O=C(CSc1ccccc1C(=O)O)NCc1ccco1	none (no result: ROMK primary)
CCOC(=O)C1CCN(C(C(=O)NC2CCCC2)c2ccc(C)cc2)CC1 (configuration not stated)	none (no result: ROMK primary, Insulin prom inh)
COc1ccccc1/C=C/C(=O)NC(=S)Nc1ccc(S(=O)(=O)N(C)c2ccccc2)cc1	none (no result: ROMK primary) | sdo1 rescue conf inactive
N#C/C(=C\c1cccc([N+](=O)[O-])c1)C(=O)NCc1ccc(Cl)cc1	none (no result: Insulin prom inh, Measles CPE, SDO1 yeast rescue)
Cc1cc(NC(=O)CSc2nnc(-c3ccco3)n2Cc2ccccc2)no1	none (no result: ROMK primary)
CCOC(=O)C1CCCN(S(=O)(=O)c2ccc(OC)cc2)C1 (configuration not stated)	none
O=C(COc1ncnc2ccccc12)Nc1cccc(S(=O)(=O)N2CCOCC2)c1	SDO1 yeast rescue 3.64 (no result: ROMK primary, Insulin prom inh) | sdo1 rescue conf inactive
Cc1ccc(NC(=O)c2ccccc2Br)cc1S(=O)(=O)N(C)C	none (no result: Measles CPE, SDO1 yeast rescue)
Cc1cc(S(=O)(=O)NCC(C)C)ccc1OCC(=O)NCC1CCCO1 (configuration not stated)	SDO1 yeast rescue 7.79 | sdo1 rescue conf inactive
CC(=O)c1cnn(-c2cc(Oc3cccc(C)c3)ncn2)c1C	Measles CPE 51, SDO1 yeast rescue 6.9 | sdo1 rescue conf inactive
COc1cc(/C=N/NC(=S)N/N=C/c2cc(OC)c(OC)c(OC)c2)cc(OC)c1OC	SDO1 yeast rescue 3 | sdo1 rescue conf inactive
NC(=O)C1CCN(C(=O)Cn2cccc2C(=O)c2ccccc2)CC1	none
COc1ccccc1OC(C)C(=O)O (configuration not stated)	SDO1 yeast rescue 5.15 (no result: ROMK primary) | sdo1 rescue conf inactive
N#C/C(=C\Nc1ccc2c(c1)OCCO2)c1nc2ccccc2[nH]1	none (no result: ROMK primary)
COc1ccc(S(=O)(=O)N2CCCC(C(=O)Nc3cccc(C(C)=O)c3)C2)cc1 (configuration not stated)	none (no result: ROMK primary) | sdo1 rescue conf inactive
COc1cc(/C=N/NC(=S)Nc2cccc(C(=O)O)c2)cc(OC)c1OC	none (no result: ROMK primary, Measles CPE)
Cn1c(=O)c2c(ncn2CC(=O)N2CCN(c3cccc(Cl)c3)CC2)n(C)c1=O	SDO1 yeast rescue 14 (no result: ROMK primary) | sdo1 rescue conf inactive
